Rows were chosen to be rich in hits. Some 2.4% of all compounds tested hit in one or more screens of this group.
POLH inh = DNA polymerase eta (human) inhibition | Q9Y253 | recombinant Pol eta, fluorescent DNA replication assay | Potency, µM (top dose mostly 114 µM), for inactives: at the highest dose activity change, negative = inhibition, hits mostly inhibitors | 390,000 tested, 1.2% active | AID 588591; note: % is set by controls: 0 for no effect and ±100 for the full control effect
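Pol eta (10 nM) was preincubated with compounds for 15 min at room temperature, after which fluorescent replication substrate (50 nM final) was added to start the reaction. Fluorescence was read kinetically at 0 and 10 min.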
WRN helicase inh = WRN helicase (human) inhibition; Potency, µM (doses to about 114 µM), without a hit: top-dose activity change, negative = inhibition, usual class: inhibitors; 360,000 tested, 0.46% active; Q14191; WRN helicase unwinding, fluorescent forked duplex, kinetic; note: % is set by controls: 0 for no effect and ±100 for the full control effect; nearly all actives have a fitted effect of over 55% in size
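Kinetic red-fluorescence monitoring (525/598 nm) tracks WRN helicase activity after 100 nM fluorophore-quencher forked duplex and 2 mM ATP are added to 20 nM enzyme pretreated 15 min at room temperature with compound.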
POLK inh = blocks human DNA polymerase kappa activity; purified Pol kappa, fluorescent DNA synthesis assay, 10 min; Potency, µM (doses to about 107 µM), without a hit: at the top dose activity, negative = inhibition, actives largely listed as inhibitors; Q9UBT6; 400,000 tested, 0.53% active; note: % is set by controls: 0 for no effect and ±100 for the full control effect
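Pol kappa 10 nM + cpd, 15 min RT; start w/ substrate 50 nM final; fluorescence kinetic read, 0 and 10 min. Neg ctrl: buffer, no enzyme.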
FEN1 inh = inhibitors of human flap endonuclease 1. P39748. Recombinant FEN1 flap cleavage, fluorescence, 15 min. Potency, µM (doses to about 114 µM), without a hit: at the highest dose activity change, negative = inhibition, actives largely listed as inhibitors. 390,000 tested, 0.35% active. AID 588795; note: % is set by controls: 0 for no effect and ±100 for the full control effect; nearly all actives have a fitted effect of over 65% in size
Target sequence (P39748 whole entry, looked up): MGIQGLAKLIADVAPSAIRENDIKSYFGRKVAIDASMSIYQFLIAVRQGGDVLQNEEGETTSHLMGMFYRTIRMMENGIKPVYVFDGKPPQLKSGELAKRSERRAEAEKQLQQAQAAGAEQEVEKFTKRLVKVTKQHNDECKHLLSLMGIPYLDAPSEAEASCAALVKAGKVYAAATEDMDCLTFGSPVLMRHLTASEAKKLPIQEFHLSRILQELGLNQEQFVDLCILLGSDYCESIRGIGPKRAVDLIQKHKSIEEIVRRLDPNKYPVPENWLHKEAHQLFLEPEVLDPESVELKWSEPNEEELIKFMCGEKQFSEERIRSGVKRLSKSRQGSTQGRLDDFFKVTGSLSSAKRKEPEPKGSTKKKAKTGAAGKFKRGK
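Potency values derive from four-parameter Hill fits of normalized qHTS data. The reaction used 10 nM FEN1 preincubated 15 min at room temperature with compound, then 50 nM DNA substrate, read at 0 and 15 min.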
POLI inh = blocks human DNA polymerase iota activity; Potency, µM (series often up to 115 µM), for the others: at the top dose activity, negative = inhibition, hits mostly inhibitors; 390,000 tested, 1% active; Q9UNA4; Pol iota fluorescent replication assay, 10 min
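Pol iota at 10 nM preincubated 15 min with compounds at room temperature; reaction started with fluorescent substrate, 50 nM final. Fluorescence read kinetically at 0 and 10 min; buffer-only wells as negative control.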
POLB inh = blocks human DNA polymerase beta activity. AID 485314. Pol beta primer extension/strand displacement, fluorescence kinetic. Potency, µM (titrated, usually from 114 µM), without a hit: at the top dose activity change, negative = inhibition, hits mostly inhibitors. 340,000 tested, 1.3% active. P06746; note: % is set by controls: 0 for no effect and ±100 for the full control effect
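Enzyme-only controls used 10 nM Pol beta; buffer lacking enzyme served as negative control. Compound preincubated 15 min, then 50 nM substrate added; 0 and 10 min reads at room temperature.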
* = called active by the depositor; ? = inconclusive; / = no result shown; [ ] = remark or other dose. Calls come from the whole dose curve; as a rule, active = well fitted curve in the direction sought with a large enough effect; inconclusive = small, poorly fitted or top-dose-only effect, or another doubt; inactive = no such curve, though single readings can be large; an effect the other way counts as inactive or inconclusive. Potency is the fitted concentration of half-maximal effect.

SMILES	POLH inh	WRN helicase inh	POLK inh	FEN1 inh	POLI inh	POLB inh
CN(C)S(=O)(=O)c1cccc(C(=O)OCC(=O)Nc2sccc2C(N)=O)c1	20µM*	?	?	-13%	?	9%
CNc1ccccc(C(=O)/C=C/c2ccccc2OC)c1=O	14µM*	?	-17%	0%	?	50µM*
COc1ccc(CN(Cc2ccccc2)C(=O)c2ccc(NC(C)=O)cc2)cc1COc1ccc(NC(C)=O)cc1	/	/	-22%	-12%	26%	/
O=C1C(O)=C(O)C(=O)C(O)=C1O	/	/	8.9µM*	/	/	/
Cc1ccc(C(=O)Nc2nc(C)c(C(=O)N(C)C)s2)o1	-2%	0%	-12%	-7%	-2%	11%
O=C(/C=C/c1ccco1)NC(=S)Nc1cc(-c2nc3ccccc3s2)ccc1Cl	22µM*	?	-23%	0%	?	-3%
O=C(O)/C=C/C(=O)c1ccc(O)cc1	3%	-4%[11.6 µM]	-19%	2%	18µM*	0%
COc1ccc(CCNC(=O)C(=O)NCC(c2cccs2)S(=O)(=O)c2ccccc2)cc1 (stereo not given)	-14%	/	-21%[60.1 µM]	14%	89µM*	?
O=S(=O)(c1ccc(Cl)cc1)c1nc(-c2ccco2)oc1SCc1ccccc1F	-13%	/	-10%	-3%	-26%	-20%
O=C(NN1C(=O)/C(=C/c2ccc(O)cc2)SC1=S)c1ccccc1O	79µM*	-14%[11.6 µM]	-26%	-20%	?	-20%
Cc1cc(OC(C)C(=O)NCC2CCC(C(=O)O)CC2)c2c(C)c(Cc3ccccc3)c(=O)oc2c1 (stereo not given)	?	-6%[11.6 µM]	-14%	?	79µM*	-36%
Cc1cc(C(=O)Cn2c(CO)nc3ccccc32)c(C)n1C	-3%	-8%[11.6 µM]	-26%	6%	79µM*	-11%
Cc1ccc(OCc2nn3c(-c4n[nH]c5c4CCC5)nnc3s2)cc1	/	/	/	/	/	14µM*
COc1cc(N)c(N)cc1OC	/	/	-21%	?	22µM*	/
CCCCC1(C)NC(=S)N2N1C(=S)NC2(C)CCCC (stereo not given)	-12%	56µM*	0%	6%	?	24%
Nc1nc2c(nc(Br)n2C2O[C@H]3COP(=O)(O)O[C@@H]3C2O)c(=O)[nH]1 (stereo not given in full)	-1%[57.1 µM]	/	/	/	5%[58.9 µM]	14%[57.1 µM]
CC(Oc1ccc(F)cc1)C(=O)Nc1cccc(-c2nn[nH]n2)c1 (stereo not given)	45µM*	0%	-23%	-13%	45µM*	-1%
CC(=O)NC(c1ccccc1)c1nc(-c2cc3ccccc3o2)cs1 (stereo not given)	/	-1%	/	/	/	/
CC1CCN(C2=C(NS(=O)(=O)c3ccc(Br)cc3)C(=O)c3ccccc3C2=O)CC1	-12%	-11%	-17%	?	7.1µM*	35%
COc1ccc(N=C2S/C(=C\c3cc(C)n(C)c3C)C(=O)N2CC(C)C)cc1	-15%	-31%	-8%	-20%	-6%	0%
Brc1ccc(-c2nn3c(-c4ccncc4)nnc3s2)o1	/	/	/	/	/	-5%
O=C(CNC(=O)c1ccccc1)OCC(=O)c1cccc2ccccc12	/	/	-12%	-4%	?	/
COc1ccc(NC(=O)C2Cc3ccccc3CN2C(=O)c2ccco2)cc1 (stereo not given)	5%	-2%	-29%	-1%	85%	32%
Cc1c(C(=O)NCc2cccc(Br)c2)oc2ccc3c(c12)C(=O)CC(C)(C)O3	/	/	?	89µM*	79µM*	8%
O=C(O)c1cc(N/N=C/c2ccc(-c3ccccc3)cc2)ccc1Cl	?	-21%	-2%	5%	-6%	89µM*
SMILES	POLH inh	WRN helicase inh	POLK inh	FEN1 inh	POLI inh	POLB inh
Cc1ccc(/C=C2\SC(=S)N(/N=C/c3cc([N+](=O)[O-])ccc3O)C2=O)o1	10µM*	35µM*	20µM*	50µM*	4.5µM*	8.9µM*
O=[N+]([O-])c1ccc(Cl)c(-c2ccc(/C=N/n3cnnc3)o2)c1	?	?	?	-24%	?	25µM*
COc1ccc(OCCCCc2c(C)n[nH]c2C)cc1	10%	-5%	3%	-19%	79µM*	/
O=c1cc(/N=C/c2coc3c(ccc4ccccc43)c2=O)[nH]c(=S)[nH]1	?	-4%	?	-32%	?	22µM*
CN(C)c1ccc(NC(=O)Cn2c(SCc3ccc(F)cc3)nc3cccnc32)cc1	-14%	/	-7%[60.1 µM]	-9%	-5%	18µM*
CC(C)[C@H](NC(=O)C1CCC(CNC(=O)[C@@H]2CCCN2C(=O)OC(C)(C)C)CC1)C(=O)O (stereo not given in full)	-23%	0%	4%	4%	-4%	-1%
COC(=O)c1ccc(CS(=O)(=O)c2ccc(F)cc2)o1	22µM*	-10%	?	13%	-76%	35µM*
CCNC(=O)COC(=O)/C=C/c1cccc(F)c1	-3%	4%	3%	-3%	31%	18%
Cc1nn(CC(=O)N2CCN(c3ccccc3)CC2)c(=O)c2cc3cc(F)ccc3n12	-22%	/	2%	-6%	9%	4%
COc1ccc(Br)cc1CNC(=O)c1ccc2c(c1)nc1n2CCCCC1	4%	/	-12%[60.1 µM]	11%	13%	5%
CCS(=O)(=O)N1Cc2ccccc2CC1C(=O)Nc1ccc(F)c(F)c1F (stereo not given)	-6%	1%	-19%	11%	16%	9%
O=C(Nc1cccnc1)c1cc(Br)c(Br)s1	-14%	-6%	1%	2%	37%	/
CC(C)C[C@H](NC(=O)CNC(=O)[C@H](CCC(N)=O)NC(=O)[C@H](CC(C)C)NC(=O)[C@H](CC(C)C)NC(=O)[C@H](CCCNC(=N)N)NC(=O)[C@H](CCC(N)=O)NC(=O)[C@H](CC(C)C)NC(=O)[C@H](CCCNC(=N)N)NC(=O)[C@H](C)NC(=O)CNC(=O)[C@H](CCC(=O)O)NC(=O)[C@H](CCCNC(=N)N)NC(=O)[C@H](CC(C)C)NC(=O)[C@H](CCCNC(=N)N)NC(=O)[C@H](CO)NC(=O)[C@H](CC(C)C)NC(=O)[C@H](CCC(=O)O)NC(=O)[C@H](CO)NC(=O)[C@@H](NC(=O)[C@H](Cc1ccccc1)NC(=O)[C@@H](NC(=O)CNC(=O)[C@H](CC(=O)O)NC(=O)[C@H](CO)NC(=O)[C@@H](N)Cc1cnc[nH]1)[C@@H](C)O)[C@@H](C)O)C(=O)N[C@H](C(N)=O)C(C)C	/	/	20%[60.1 µM]	/	/	/
Cc1ccc(O)c(/C=N/NC(=O)Cc2ccc(Cl)cc2)c1	6%	-13%	-8%	-3%	-6%	25µM*
Cc1nn(-c2ccccc2)c(C)c1C(=O)NCc1cccs1	-13%	2%	4%	-2%	28%	47%
O=C(Cc1ccccc1)NN1C(=O)/C(=C/c2ccc(C(=O)O)cc2)SC1=S	-1%	-16%	-9%	-10%	?	5%
Cc1nc2c(C(=O)NCCC(C)C)c[nH]n2c(=O)c1Cc1ccccc1F	-3%	-9%[57.1 µM]	-12%	-18%	?	71µM*
COc1ccc(N(CCCN2C(=O)c3cccc4cccc(c34)C2=O)C(=O)c2ccncc2)cc1	-5%	7%	-4%	-14%	12%	1%
COc1ccc(CNC(=O)CCc2c(C)c3cc4c(C)coc4cc3oc2=O)cc1	12%	/	10%	14%	?	1%

Screens: PubChem, National Center for Advancing Translational Sciences (NCATS)
